In the supplement of paper PMC8269313:

Tested on: 4T1
Assay: % inhibition of 4T1 cell number vs DMSO control; higher = stronger growth inhibition
Conditions: 1 µM, 3 days
Summary of the method: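 4T1-H2B-GFP mouse breast cancer cells (3000 per well, 2% FBS medium) were seeded in 96-well imaging plates on plastic, denuded lung or mCAF1 fibroblast-derived matrix, Matrigel (15 μg/mL) or 0.2% gelatin; edge wells were left unused. After 16 h, kinase inhibitors were added at 1 μM final for 3 days. Plates were formalin-fixed, DAPI-stained and imaged on an INCell Analyzer 2200, and GFP-positive nuclei were counted. Percent inhibition of cell number was calculated relative to DMSO control.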

[1] = substrate: lung fibroblast-derived matrix
[2] = substrate: mCAF1 fibroblast-derived matrix

Row | SMILES | % inhibition of 4T1 cell number (substrate: Matrigel) [%] | % inhibition of 4T1 cell number (substrate: gelatin) [%] | % inhibition of 4T1 cell number [1] [%] | % inhibition of 4T1 cell number [2] [%] | % inhibition of 4T1 cell number (substrate: plastic) [%]
1 | CC(C)(C)c1cc(C=C(C#N)C#N)cc(Br)c1O | 46.6 | -2.78 | 2.02 | 0.929 | 35.7
2 | COc1ccc2c(c[n+](C)c3c4cc5c(cc4ccc23)OCO5)c1OC [Chelerythrine Chloride] | 20 | -43 | 4.48 | 8.26 | -4.98
3 | COc1ccc2c(c1)/C(=C/c1cnc[nH]1)C(=O)N2 | 24.5 | 50.7 | 8.25 | 17.6 | 17.3
4 | COC(=O)[C@]1(O)C[C@@H]2O[C@@]1(C)n1c3ccccc3c3c4c(c5c6ccccc6n2c5c31)C(=O)NC4 [K-252a, Nocardiopsis sp.] | 87.4 | 91.8 | 2.02 | 98.1 | 91.5
5 | O=S(=O)(c1c(O)c(Cl)cc(Cl)c1Cl)c1c(O)c(Cl)cc(Cl)c1Cl [p38 MAP Kinase Inhibitor IV] | -24.4 | 7.41 | -2.09 | 31.2 | -30.3
6 | O=[N+]([O-])/C=C/c1ccc2c(c1)OCO2 [Syk Inhibitor III] | -4.15 | -72.6 | -12.2 | -33.4 | -19.4
7 | NC(=NN=Cc1ccc(-c2cccc([N+](=O)[O-])c2)o1)N[N+](=O)[O-] [ERK Inhibitor III] | 24.7 | 24.5 | -2.29 | -12.4 | 41.4
8 | O=C1NC(=O)c2c1c1c3ccccc3n3c1c1c2c2ccccc2n1[C@H]1CC[C@@H]3O1 | 30 | 44.2 | -1.14 | 29.4 | 87.4
